An excerpt weighted towards active compounds, which were near 7.3% of everything screened.
RORgamma inh – qHTS for inhibitors of ROR gamma transcriptional activity. Nuclear receptor ROR-gamma (Mus musculus), P51450. Potency, µM (top dose mostly 53.6 µM), for inactives: at the top dose activity change, negative = inhibition, usual class: inhibitors. Drosophila S2 Gal4-RORgamma UAS-luciferase reporter, 20 h. 310,000 compounds, 5.4% hits; also: nearly all actives have a fitted effect of over 60% in size
Target sequence (P51450 whole entry, looked up, the tested form may be a part): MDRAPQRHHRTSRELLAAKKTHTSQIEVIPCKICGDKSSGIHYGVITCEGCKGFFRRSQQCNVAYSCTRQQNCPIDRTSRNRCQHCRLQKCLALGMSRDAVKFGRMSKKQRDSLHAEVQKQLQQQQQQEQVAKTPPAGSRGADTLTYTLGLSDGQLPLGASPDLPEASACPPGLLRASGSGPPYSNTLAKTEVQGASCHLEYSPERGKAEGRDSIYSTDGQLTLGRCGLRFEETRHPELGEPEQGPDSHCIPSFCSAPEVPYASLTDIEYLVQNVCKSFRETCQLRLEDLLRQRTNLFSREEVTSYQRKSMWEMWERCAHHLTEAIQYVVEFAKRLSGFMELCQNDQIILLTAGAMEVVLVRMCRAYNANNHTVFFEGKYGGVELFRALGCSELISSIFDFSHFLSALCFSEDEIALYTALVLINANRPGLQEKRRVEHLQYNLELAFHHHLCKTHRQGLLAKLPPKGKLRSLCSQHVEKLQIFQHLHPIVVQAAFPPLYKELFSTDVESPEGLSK
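Read-out: Photinus luciferase luminescence; inhibitors lower reporter signal. Insect Schneider cells with Gal4-ROR gamma fusion under metallothionein promoter, UAS reporter; 700 uM final copper sulfate induction, 20 hr, ambient temperature.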
Gal4-VP16 FLuc – VP16 counterscreen qHTS for inhibitors of ROR gamma transcriptional activity; Potency, µM (series often up to 53.6 µM), inactives show at the highest dose activity, negative = inhibition, hits mostly inhibitors; 310,000 compounds, 3.5% hits; Drosophila S2 Gal4-VP16 UAS-luciferase, luminescence, 20 h; AID 2546, 2010;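 also: Gal4-VP16 expression switched on by copper sulfate through the metallothionein promoter; nearly all actives have a fitted effect of over 50% in size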
Tau fluor counter – Counterscreen qHTS for Inhibitors of Tau Fibril Formation, Fluorescence Polarization. tau K18 P301L Alexa594 fluorescence, heparin fibrillization. Potency, µM (titrated, usually from 57.7 µM), for inactives: top-dose activity change, negative = decrease. 280,000 compounds, 0.93% hits. AID 1463, 2008; also: nearly all actives have a fitted effect of over 55% in size
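Human K18 P301L tau (15 uM unlabeled plus 0.24 uM Alexa 594-labeled, final) in 100 mM sodium acetate pH 7 was mixed with compound and 20 uM heparin and incubated 6 hr at 37 C.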
Tau FP inhib – qHTS for Inhibitors of Tau Fibril Formation, Fluorescence Polarization. Microtubule-associated protein tau (Homo sapiens), P10636. K18 P301L tau heparin fibrillization, Alexa594 FP, 6 h. Potency, µM (doses to about 57.7 µM), without a hit: at the highest dose activity, negative = inhibition, most hits filed as inhibitors. 280,000 compounds, 0.39% hits; also: nearly all actives have a fitted effect of over 55% in size
Target sequence (P10636 561-689 P618L limits assumed): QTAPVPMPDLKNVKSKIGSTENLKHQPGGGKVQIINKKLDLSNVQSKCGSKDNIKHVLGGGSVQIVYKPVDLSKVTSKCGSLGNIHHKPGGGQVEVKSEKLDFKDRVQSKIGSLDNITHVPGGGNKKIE
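Human K18 P301L fragment (15 uM unlabeled plus 0.24 uM Alexa 594-labeled) in 100 mM sodium acetate pH 7 with compound, aggregation induced by 20 uM heparin for 6 hr at 37 C. ThT (30 uM) added for 1 hr, then Alexa 594 FP read.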
Tau ThT inhib – qHTS for Inhibitors of Tau Fibril Formation, Thioflavin T Binding; recombinant tau K18 P301L (four-repeat tau fragment), heparin-induced fibrillization, ThT fluorescence; 270,000 compounds, 2.1% hits; Potency, µM (titrated, usually from 57.4 µM), inactives show top-dose activity, negative = inhibition, actives largely listed as inhibitors; also: nearly all actives have a fitted effect of over 55% in size
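Heparin-induced (20 uM) aggregation of recombinant human K18 P301L tau, 15 uM unlabeled with 0.24 uM labeled, pH 7 acetate buffer, 6 hr at 37 C with compound. Fibrils quantified by 30 uM ThT fluorescence after 1 hr ambient incubation.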
Numbers without * were called inactive; ? = inconclusive; · = no result given; [ ] = remark or other dose. Calls follow the shape of the dose curve; as a rule, active = well fitted curve in the direction sought with a large enough effect; inconclusive = small, poorly fitted or top-dose-only effect, or another doubt; inactive = no such curve, though single readings can be large; an effect the other way counts as inactive or inconclusive. % is scaled to controls: 0 for no effect and ±100 for the full control effect; potency is read from the fitted curve at half-maximal effect.

SMILES	RORgamma inh	Gal4-VP16 FLuc	Tau fluor counter	Tau FP inhib	Tau ThT inhib
COC(=O)c1c(NC(=O)COc2ccc(OC)cc2)sc2c1CCC(C)C2 (configuration not stated)	·	·	-2%	-10%	1%
O=C(CN1C(=O)c2ccccc2S1(=O)=O)Nc1ccccc1	-18%	-9%	-10%	3%	-5%
Cc1cccc(NC(=O)CSc2nnc(-c3ccccc3C)o2)c1	5µM*	1%	-22%	?	1%
COc1ccc(NS(=O)(=O)c2cc(NC(=O)c3cnccn3)ccc2N2CCCC2)cc1	-24%	-2%	?	2%	?
Cc1nn(C)c(C(=O)NCc2ccc(Cl)cc2)c1Cl	?	4µM*	7%	0%	2%
Cc1ccc(-c2nc3cnccn3c2Nc2c(C)cccc2C)o1	11µM*	-11%	-19%	?	?
Cc1cc(C)c2oc(C(=O)Nc3c(C)n(C)n(-c4ccccc4)c3=O)cc(=O)c2c1	·	·	-9%	-3%	1%
COc1cc2c(cc1NC(=O)Nc1cccc(C)c1)oc1ccccc12	-3%	2%	7.9µM*[quencher]	-1%	?
CCc1ccc(N2CCn3c2nc2c3c(=O)n(Cc3cccc(C)c3)c(=O)n2C)cc1	·	·	-5%	-3%	-8%
COCCn1c(C)cc(C(=O)CSc2nc3ccccc3s2)c1C	14µM*	5µM*	-1%	-6%	4%
Cc1ccnc2nc(C(=O)Nc3nnc(-c4ccc(Cl)cc4)o3)nn12	-2%	-3%	-1%	2%	-3%
CN(C)/C=N/C(=S)Nc1ccccc1F	-30%	-2%	7%	9%	1%
Fc1ccc(Nc2nc(SCc3cccc(F)c3)nc3ccccc23)cc1	·	·	?	14µM*	29%
C[C@@]1(O)CCOC(=O)C1	-1%[16.9 µM]	3%[17 µM]	·	·	·
COC(=O)C(=O)C/C(=N/Nc1ncnc2ccccc12)c1ccc(Cl)cc1	11µM*	?	·	·	·
CC(=O)N1CCN(Cc2nc(C(c3ccccc3)c3ccccc3)no2)CC1	19%	5%	-4%	9%	1%
Cc1c(Cl)cccc1NC(=O)c1cc2sccc2n1Cc1ccc(F)cc1	·	·	-19%	-11%	-3%
COc1ccccc1-c1nnc(NC(=O)C(C)Sc2nncn2C)s1 (configuration not stated)	1%	-6%	-5%	-7%	-2%
CN(NS(=O)(=O)c1ccc(F)cc1)c1ncc(C(F)(F)F)cc1Cl	3.2µM*	6.3µM*	-3%	-4%	6%
CCOc1ccccc1NC(=O)c1c(NC(=O)c2cccc(C)c2)sc2c1CCC2	·	·	-10%	?	0%
CC(/C=C1\SC(=S)N(C(C(=O)O)C(C)C)C1=O)=C\c1ccccc1 (configuration not stated)	9%	-4%	-8%	-7%	22µM*
CC1(c2ccc(OC(F)F)cc2)NC(=O)N(CC(=O)Nc2cccc(S(N)(=O)=O)c2)C1=O (configuration not stated)	-2%	4%	-1%	0%	?
CC(C)(C)c1ccc(C(=O)NCCOc2ccccc2)cc1	8.9µM*	?	·	·	·
Cc1nnc(N/N=C/c2cc([N+](=O)[O-])c(N3CCC(C)CC3)cc2N2CCC(C)CC2)n1N	16µM*	?	?	-14%	18µM*
S=C(NCC1(c2ccccc2)CCCC1)Nc1ccccc1	1.6µM*	6.3µM*	·	·	·
SMILES	RORgamma inh	Gal4-VP16 FLuc	Tau fluor counter	Tau FP inhib	Tau ThT inhib
O=C(COc1ncnc2ccccc12)NC1CCS(=O)(=O)C1 (configuration not stated)	2%	-1%	-3%	-3%	0%
COc1cc(NC(=O)CC2C(=O)N(c3cccc(C)c3)C(=O)N2Cc2ccco2)cc(OC)c1 (configuration not stated)	·	·	-28%	-1%	-6%
CC(=O)COc1ccc2c(c1C)O/C(=C\c1ccco1)C2=O	10µM*	-20%	·	·	·
COC(=O)Cc1ccc(NC(=O)c2ccc3c(c2)C(=O)N(Cc2cccnc2)C3=O)cc1	15%	?	·	·	·
CCCc1cc2c(=O)c(-c3cscn3)c(C(=O)OCC)oc2cc1O	?	-25%	-3%	-6%	0%
O=C(CNS(=O)(=O)c1ccc(Br)s1)NCCc1ccc(Cl)cc1	-24%	-4%	·	·	·
COc1ccccc1NC(=S)N(Cc1cccnc1)Cc1ccccc1Cl	?	1%[10 µM]	-20%	-2%	-12%
COC(=O)c1cc(=O)n(CCc2ccccc2)c(=Nc2ccc(F)cc2)s1	8.9µM*	-28%	-17%	-12%	-14%
O=C1C([N+](=O)[O-])=C(O)c2cccc3cccc1c23	?	18µM*	·	·	·
COc1ccccc1NC(=S)NCCc1ccccc1	6.3µM*	?	-9%	-1%	-8%
O=C(c1cc(-c2ccc(F)cc2)on1)N1CCCCCC1	-2%	-10%	·	·	·
NC(=S)NN=C1c2ccccc2-c2ccccc21	1.3µM*	4µM*	·	·	·
COc1ccc2nc(C)cc(N3CCN(c4ccccc4)CC3)c2c1	14µM*	-14%	·	·	·
Cc1[nH]c(=O)c(C(=O)/C=C/c2ccccc2F)c2c1CCCC2	5.6µM*	5.6µM*	3%	2%	-13%
COc1ccc(-n2cnc3cc(NCc4cccs4)ccc32)cc1	14µM*	7%	?	14%	?
CNC(=O)C(Sc1nc(C)nc2c1oc1ccccc12)C(C)=O (configuration not stated)	33%	7.1µM*	-8%	2%	-1%
Cc1nc2ccccc2n1C(C)c1ccccc1 (configuration not stated)	-16%[1.91 µM]	?	·	·	·
Cn1c(=O)oc2cc(S(=O)(=O)N3CCCC(C(=O)NC4CCCc5ccccc54)C3)ccc21 (configuration not stated)	?	0.1µM*	-20%	5%	-5%
COc1ccc(-c2cn3c(C)c(C(=O)Nc4ccncc4)sc3n2)cc1	-20%	13µM*	-24%	-1%	?
COc1ccc(N=N/C(=C\O)C(=O)c2cccs2)cc1	35%	?	?	4%	13µM*
Cc1ccc(S(=O)(=O)N2CCN(Cc3ccc4c(c3)OCO4)CC2)cc1	·	·	-3%	?	-8%

Assay outcomes from PubChem BioAssay.
